Screening results deposited in PubChem by several laboratories.
HIF-2a block: HIF-2a inhibition; 360,000 tested, 0.72% active; 786-0 RCC cells HIF-2a reporter, luciferase luminescence, overnight; inhibition, % at 18.8 µM;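 active means inhibition of the luminescence signal of 40% or more relative to plate controls, in a single-dose primary screen at 18.75 µM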
CF NFkB block: blocks PAF-induced NF-kB reporter in cystic fibrosis cells | 360,000 tested, 0.86% active | inhibition, % at 5 µM | KKLEB NF-kB-GFP reporter, GFP fluorescence overnight;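 active means at least 50% inhibition at 5 µM, scaled per plate between neutral and stimulator controls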;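 further: PAF is a Pseudomonas aeruginosa culture filtrate used as stimulus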
MITF TRPM1 inh: reduces MITF-dependent TRPM1 promoter luciferase signal | SK-MEL-5 TRPM1 promoter luciferase, 24 h | inhibition, % at 12.5 µM | 330,000 tested, 0.83% active;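 active means mean inhibition across replicates of 60% or more, whatever share of single replicates reaches that level; inconclusive means some that reach 60%, reason not given; inactive means mean inhibition across replicates below 60%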
Peg3 promoter: reduces Peg3 promoter-driven luciferase expression in HeLa. HeLa PEG-Prom luciferase reporter, luminescence, overnight. 360,000 tested, 1.7% active. inhibition, % at 20 µM;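 active means inhibition of at least 50% at 20 µM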
KKLEB cytotox: CF airway cell cytotoxicity counter-screen; KKLEB CF airway cells viability, ATPlite luminescence, overnight; stronger effect = lower value; cells stimulated with P. aeruginosa culture filtrate; activity change (cytotoxicity), % at 5 µM; 360,000 tested, 0.36% active; AID 602141;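 active means corrected activity change at or below -50% at 5 µM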
Shn3 inh set2: inhibitors of Schnurri-3 3'UTR reporter in osteoblasts; Clone20 osteoblast Shn3 3'UTR firefly luciferase, 24 h; inhibition, % at 12.5 µM; 360,000 tested, 0.52% active; AID 588674;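 active means mean inhibition of at least 75% with every replicate also reaching 75%; inconclusive means mean inhibition at least 75% but some replicate below; inactive means mean inhibition below 75%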
Each line names hits and unclear results; the compound was inactive in the other large screens. Sampled rows, rich in hits. Any-hit rate of the full collection: about 2.8%.

C=CCOc1ccc(-c2nc3c(c(=O)[nH]c(=O)n3CCCC)n2C)cc1Br	none
COc1ccc(-c2oc(NC(=O)CSc3ncn[nH]3)c(C#N)c2-c2ccc(OC)cc2)cc1	none
COc1ccc(CC(=O)Nc2ccc(-c3noc(-c4cc(OC)c(OC)c(OC)c4)n3)cc2)cc1	none
Nc1[nH]c(C(=O)c2ccccc2)c(-c2ccncc2)c1C(=O)NCCc1c[nH]c2ccccc12	none (no result: CF NFkB block, MITF TRPM1 inh, Peg3 promoter, KKLEB cytotox, Shn3 inh set2)
CCc1cccc2sc(N3CCN(C(=O)c4ccc([N+](=O)[O-])o4)CC3)nc12	MITF TRPM1 inh 77.1
O=C(CSc1nnc(COc2ccccc2Cl)o1)NC(=O)NCc1ccco1	none
Cc1ccsc1/C=N/Nc1ccc(C(=O)O)cc1	HIF-2a block 57, MITF TRPM1 inh inconclusive
CC(=O)c1cccc(NC(=O)/C=C/c2ccc([N+](=O)[O-])s2)c1	MITF TRPM1 inh 92, Peg3 promoter 99
OC1CCCCC1	none
Cc1cc(NC(=O)CSc2nc3c(sc4ccccc43)c(=O)n2CCCN2CCOCC2)n[nH]1	Peg3 promoter 90
Cc1ccc(C(C)C)c(OCC(=O)NNC(=O)Cn2[nH]c(=O)c3ccccc3c2=O)c1	none
CCOC(=O)c1cnc2ccc(Br)cc2c1NCCO	none
CCCC(=O)NC(c1ccc(N(C)C)cc1)c1c(O)ccc2ccccc12 (stereo not drawn)	none
O=[N+]([O-])c1ccc(N2CCNCC2)cc1Sc1nc2ccccc2[nH]1	none
CC1=C(C(=O)N2CCCCCC2)CC(CC(=O)NCCN2CCOCC2)C(=O)N1Cc1ccc(C(C)(C)C)cc1 (stereo not drawn)	none (no result: CF NFkB block, MITF TRPM1 inh, Peg3 promoter, KKLEB cytotox, Shn3 inh set2)
O=C(CCl)c1ccc2c(c1)CCN2C(=O)C1CCCCC1	Peg3 promoter 105
CC(C)c1ccccc1NC(=O)COC(=O)CCN1C(=O)/C(=C\C=C\c2ccccc2)SC1=S	HIF-2a block 82, MITF TRPM1 inh 63
CCc1cccc(C)c1NC(=O)CN(C)Cc1ccccc1F	none
C=CCn1c(O)c(C2=c3ccccc3=NC2=O)sc1=Nc1ccc(O)cc1	Peg3 promoter 63
CCc1nc2ccc(C(=O)N(C)Cc3ccco3)cn2c1N(CC)C(=O)NCCc1ccccc1	none (no result: MITF TRPM1 inh)
CC(=O)Oc1ccccc1N(C(C)=O)S(=O)(=O)c1ccc2ccccc2c1	none
O=C(NCc1ccccc1Cl)C1CCCN1C(=O)Nc1ccccc1 (stereo not drawn)	none
CC(C)c1ccc(NC(=O)Nc2nc(CN)cs2)cc1	none (no result: MITF TRPM1 inh)
CC(C)Oc1ccc(F)cc1-c1cc(C(=O)NCc2ccc(F)cc2)[nH]n1	none (no result: MITF TRPM1 inh)
COc1ccccc1CNc1nc(NC(C)C)nc2ccsc12	none (no result: MITF TRPM1 inh)
CC1(C)CC(NC(=O)C2CCN(S(=O)(=O)c3ccccc3C(F)(F)F)CC2)CC(C)(C)N1	none
O=C(CCCN1C(=O)/C(=C\c2cccs2)SC1=S)Nc1cc([N+](=O)[O-])ccc1O	CF NFkB block 53
O=C(NN=C1CCCC1)c1ccccc1OCc1ccc(Cl)cc1	none
c1ccc2c(-c3[nH]ncc3CNCCCn3ncc4ccccc43)cccc2c1	Shn3 inh set2 90.0
O=C1c2ccccc2C(=O)c2c(/C=C/N3CCCCC3)ccnc21	MITF TRPM1 inh 95
C#CCOCCOCCOCCNc1nc(N2CCN(C(=O)CCCCCCCCCCNC(=O)Cn3cc(CCCCCN)nn3)CC2)nc(N2CCN(C(=O)CCCCCCCCCCNC(=O)[C@H]([C@@H](C)CC)n3cc(CCCCCN)nn3)CC2)n1	MITF TRPM1 inh 97, Peg3 promoter 96
O=C(Nc1ccc(OC(F)(F)F)cc1)Nc1cccc([N+](=O)[O-])c1	CF NFkB block 65.7, Peg3 promoter 55.3, KKLEB cytotox -65.4
CC(C)=CCC/C(C)=C/CNC(=O)CC1C[C@H](C(=O)N(C(C)C)C(C)C)[C@@]2(C)c3[nH]c4ccccc4c3CCN2C1=O (stereo partly drawn)	Peg3 promoter 89
COc1ccc(/C=N/OCC(=O)N=Nc2c(O)[nH]c3ccc(Br)cc23)cc1OC	none
NC(Cc1ccc(Cl)cc1)c1csc(Nc2ccc(C(F)(F)F)cn2)n1 (stereo not drawn)	Peg3 promoter 100.9 (no result: MITF TRPM1 inh)
NC1=CC(=O)C(=O)c2ccccc21	CF NFkB block 68, MITF TRPM1 inh 97, Peg3 promoter 55
NC(=O)CC(NC(=O)c1ccccc1)c1ccc(N2CCCCCCC2)c([N+](=O)[O-])c1 (stereo not drawn)	none
CCOC(=O)OCC(=O)C1(O)CCC2C3CCC4=CC(=O)CCC4(C)C3C(O)CC21C (stereo not drawn)	CF NFkB block 68
CC(C)=CCC/C(C)=C/CNC(=O)C[C@H]1C[C@H](C(=O)N(C(C)C)C(C)C)[C@@]2(C)c3[nH]c4ccc(Cl)cc4c3CCN2C1=O	none
Cc1[nH]c2c(ccc3cccnc32)c1C	none (no result: Shn3 inh set2)
CN(C)CCCN(C(=O)c1cc(-c2cccs2)nc2ccccc12)c1nc2ccc(F)cc2s1	MITF TRPM1 inh 87, Peg3 promoter 112
Cn1cc(CN2CCCC(C(=O)Nc3cccc(-c4cc5ccccc5[nH]4)c3)C2)cn1 (stereo not drawn)	Peg3 promoter 56
COc1cc(/C=C(\C#N)c2nc3ccccc3[nH]2)ccc1OC(=O)c1ccco1	none
Cc1ccc(OCC(=O)NNC(=O)c2ccccc2OCc2c(C)noc2C)cc1	none
CN(Cc1ccccc1)c1nc(-c2cccc([N+](=O)[O-])c2)nc2ccccc12	none
O=C1C(=O)N(CCN2CCOCC2)C(c2ccccc2F)/C1=C(\O)c1ccc(S(=O)(=O)N2CCOCC2)cc1 (stereo not drawn)	none
C#Cc1ccc([C@@H]2C=C(C(=O)OCC=C)O[C@H](OCc3ccc(CO)cc3)C2)cc1	none
O=C(NC(c1ccc(-c2ccccc2)cc1)c1cnccn1)C1CCN(Cc2ccc(Cl)c(Cl)c2)CC1 (stereo not drawn)	none (no result: MITF TRPM1 inh)
CNc1nc(NCCOc2ccccc2Cl)c2sccc2n1	none (no result: MITF TRPM1 inh)
N#Cc1ccc(-c2ccc(Cl)cc2)nc1SCC(=O)c1cccc(Cl)c1	Peg3 promoter 86
COc1ccccc1N(O)C1CC(=O)N(c2ccc(F)cc2)C1=O (stereo not drawn)	Shn3 inh set2 95
CCN(CC)S(=O)(=O)c1cc(NC(=O)CNc2cccc(S(=O)(=O)N3CCCC3)c2)ccc1C	Shn3 inh set2 91
Cn1cnc([N+](=O)[O-])c1S(=O)(=O)c1cccc(Cl)c1	Peg3 promoter 111.5, KKLEB cytotox -54.2
Nc1c(C(O)(C(F)(F)F)C(F)(F)F)cc(C(O)(C(F)(F)F)C(F)(F)F)c2ccccc12	HIF-2a block 41
Cc1cc(C)c(NC(=O)c2cccc3c2C(=O)N(C2CCCCC2)C3)c(C)c1	Peg3 promoter 55.9
COc1cccc(/C=N/NC(=O)C(=O)N/N=C/c2cccc(OC)c2O)c1O	none
COC(=O)c1sccc1N/N=C/c1cccc(Oc2ccccc2)c1	none
C/C(Cl)=C\Cn1c(O)c(N=NC(N)=S)c2cc(Br)ccc21	CF NFkB block 56
C=CCNC(=S)Nc1cc(S(=O)(=O)N2CCOCC2)ccc1-n1cncn1	none
Cc1cc(C)cc(OCC(O)CN2CCC(CN3C(=O)c4cccc5cccc(c45)C3=O)CC2)c1 (stereo not drawn)	MITF TRPM1 inh 71, Peg3 promoter 75
Oc1c(Cl)cc(CN2CCCCC2)c2cccnc12	MITF TRPM1 inh 64
